According to PubChem BioAssay (NCATS):
Records with an inconclusive call do not appear. Active and inactive are the calls of the source. Calls follow the shape of the dose curve; as a rule, active = well fitted cell-killing curve with a large enough effect; inconclusive = small, poorly fitted or top-dose-only effect, or effect the other way; inactive = no such curve, though single readings can be large or run the other way.

Test: Quantitative High-Throughput drug screen in 47 multiple myeloma cell lines against the NCATS MIPE library collection: KMS26_JCRB cell viability assay (AID 1918975); also: nearly all actives have a fitted effect of over 45% in size
Details: KMS26 myeloma cells viability, CellTiter-Glo ATP, 48 h; series mostly up to 45.8 µM; viability (% of DMSO): at the top concentration
From the text: PI: Beverly A. Mock Ph.D.
Laboratory of Cancer Biology and Genetics,
Center for Cancer Research, National Cancer Institute,
National Institute of Health, Bethesda, Maryland
Drug resistance and disease progression are common in multiple myeloma (MM) patients, underscoring the need for new therapeutic combinations. […] We hypothesized that effective combinations would reduce MYC expression and enhance p16 activity. […] These preclinical data identify potentially useful drug combinations for evaluation in drug-resistant MM and reveal potential mechanisms of combined drug sensitivity.
Described herein is the primary MIPE qHTS used to cherrypick compounds. Validated compounds were then further tested for potential synergistic activiy.
[1] Peat TJ, Gaikwad SM, Dubois W, Gyabaah-Kessie N, Zhang S, Gorjifard S, Phyo Z, Andres M, Hughitt VK, Simpson RM, Miller MA, Girvin AT, Taylor A, Williams D, D'Antonio N, Zhang Y, Rajagopalan A, Flietner E, Wilson K, Zhang X, Shinn P, Klumpp-Thomas C, McKnight C, Itkin Z, Chen L, Kazandijian D, Zhang J, Michalowski AM, Simmons JK, Keats J, Thomas CJ, Mock BA. Drug combinations identified by high-throughput screening promote cell cycle transition and upregulate Smad pathways in myeloma. Cancer Lett. 2023 Aug 1;568:216284. doi: 10.1016/j.canlet.2023.216284. Epub 2023 Jun 24. PMID: 37356470; PMCID: PMC10408729.
SEQUENCE No. (e.g., 1, 2, 3, etc.); […] (e.g., Cells, Incubation, Reagent, etc.); VALUE and DESCRIPTION.
1; Cells; 5 uL; white, solid bottom 1536-well Greiner assay plate.
2; Compounds; 23 nL; Kalypsis pin tool (Wako USA) equipped with a 1536-well pin head to transfer to the assay plates.
3; Incubation; 48 hours; 37C incubation.
4; Reagent;5uL; CellTiter Glo (Promega).
5; Detector; 425V; Luminescence; Viewlux PerkinElmer.
NOTES (numbers refer to Sequence numbers above)
1. The cell-based screening methods employed in this study were like those previously published. Briefly, the corresponding myeloma cell lines were screened in 1,536-well plates with 500 cells, 5-uL per well for inhibition of cell viability (assessed by measuring ATP levels with CellTiterGlo).
2. NCATS MIPE 4.0 library of approved and investigational drugs were added using the Kalypsis pin tool. Wells treated with DMSO only for 100% viability and media only wells for 0% viability were used as controls.
3. The assay plates were covered and incubated for 48 hours in a 37C, 5% CO2 incubator with controlled humidity.
4. After 48 hours, CellTilter-GloTM luminescent substrate mix (Promega) reagent was added to the assay plate and plates we incubated for 5 min at room temperature.
5. Signal was measured as median relative luminescence units on a ViewLux (PerkinElmer) multiplate reader.
[1] Heske CM, Davis MI, Baumgart JT, Wilson K, Gormally MV, Chen L, Zhang X, Ceribelli M, Duveau DY, Guha R, Ferrer M, Arnaldez FI, Ji J, Tran HL, Zhang Y, Mendoza A, Helman LJ, Thomas CJ. Matrix Screen Identifies Synergistic Combination of PARP Inhibitors and Nicotinamide Phosphoribosyltransferase (NAMPT) Inhibitors in Ewing Sarcoma. Clin Cancer Res. 2017 Dec 1;23(23):7301-7311. doi: 10.1158/1078-0432.CCR-17-1121. Epub 2017 Sep 12. PMID: 28899971; PMCID: PMC6636827.
Potency is read from the fitted curve at half-maximal effect.

| Structure (SMILES) | viability (% of DMSO) | Potency |
| --- | --- | --- |
| CCn1cc(C(=O)O)c(=O)c2cc(F)c(N3CCN(C)CC3)cc21 | 112% (inactive) | – |
| COc1ccc(-c2ccc3cc(C(=O)O)ccc3c2)cc1C12CC3CC(CC(C3)C1)C2 | 135% (inactive) | – |
| S=P(N1CC1)(N1CC1)N1CC1 | 144% (inactive) | – |
| COC(=O)Nc1nc2ccc(C(=O)c3ccccc3)cc2[nH]1 | – | 8.33 µM (active) |
| CC(C)C[C@H](NC(=O)[C@H](CCc1ccccc1)NC(=O)CN1CCOCC1)C(=O)N[C@@H](Cc1ccccc1)C(=O)N[C@@H](CC(C)C)C(=O)[C@@]1(C)CO1 | – | 0.0132 µM (active) |
| CC(C)OC(=O)C(C(=O)OC(C)C)=C1SC=CS1 | – | 0.003 µM (active) |
| Cn1c(=O)c2c(ncn2CC(O)CO)n(C)c1=O (stereo not given) | 114% (inactive) | – |
| CCOC(=O)[C@H](CCc1ccccc1)N[C@H]1CS[C@H](c2cccs2)CN(CC(=O)O)C1=O | – | 18.7 µM (active) |
| COc1cc(NS(=O)(=O)c2ccc(N)cc2)nc(OC)n1 | 125% (inactive) | – |
| C1CCC(C(CC2CCCCN2)C2CCCCC2)CC1 (stereo not given) | – | 16.6 µM (active) |
| CC1=NN(c2ccccc2)C(=O)C1 | 133% (inactive) | – |
| CCCCS(=N)(=O)CCC(N)C(=O)O (stereo not given) | 139% (inactive) | – |
| Nc1nc(F)nc2c1ncn2[C@@H]1O[C@H](CO)[C@@H](O)[C@@H]1O | – | 0.235 µM (active) |
| O=NN(CCCl)C(=O)NC1CCCCC1 | 148% (inactive) | – |
| CCN1CCCC1CNC(=O)c1cc(S(N)(=O)=O)ccc1OC (stereo not given) | 124% (inactive) | – |
| O=P(O)(O)C(O)(Cc1cccnc1)P(=O)(O)O | – | 0.0017 µM (active) |
| NNC(=O)c1ccncc1 | 127% (inactive) | – |
| COc1cc2ncnc(Nc3cccc(Cl)c3)c2cc1OC | – | 23.5 µM (active) |
| CNCC[C@H](Oc1cccc2ccccc12)c1cccs1 | – | 7.43 µM (active) |
| O[C@@H](CNC[C@H](O)[C@H]1CCc2cc(F)ccc2O1)[C@@H]1CCc2cc(F)ccc2O1 | – | 26.4 µM (active) |

| Structure (SMILES) | viability (% of DMSO) | Potency |
| --- | --- | --- |
| NCCCC(O)(P(=O)(O)O)P(=O)(O)O | 144% (inactive) | – |
| Cc1cccc(N(C)C(=S)Oc2ccc3ccccc3c2)c1 | 96.9% (inactive) | – |
| NC(=O)c1cccc(N)c1 | 156% (inactive) | – |
| CO[C@@]12[C@H](COC(N)=O)C3=C(C(=O)C(C)=C(N)C3=O)N1C[C@@H]1N[C@@H]12 | – | 23.5 µM (active) |
| COC(c1ccccc1)(c1ccccc1)[C@H](Oc1nc(C)cc(C)n1)C(=O)O | 138% (inactive) | – |
| CC1(C)[C@H](C(=O)O)N2C(=O)C[C@H]2S1(=O)=O | 143% (inactive) | – |
| COC(=O)Nc1nc2ccc(S(=O)c3ccccc3)cc2[nH]1 (stereo not given) | 156% (inactive) | – |
| C[C@]12C=CC(=O)C=C1CC[C@@H]1[C@@H]2C(=O)C[C@@]2(C)[C@H]1CC[C@]2(O)C(=O)CO | 141% [at 23.2 µM] (inactive) | – |
| CN(C)CCc1c[nH]c2ccc(C[C@H]3COC(=O)N3)cc12 | 117% (inactive) | – |
| COc1cc2nc(N3CCCN(C)CC3)nc(NC3CCN(Cc4ccccc4)CC3)c2cc1OC | – | 5.26 µM (active) |
| CC(C)(C#N)c1cc(Cn2cncn2)cc(C(C)(C)C#N)c1 | 133% (inactive) | – |
| CCCc1nc(C)c2c(=O)[nH]c(-c3cc(S(=O)(=O)N4CCN(CC)CC4)ccc3OCC)nn12 | – | 4.69 µM (active) |
| CCCCc1oc2ccc(NS(C)(=O)=O)cc2c1C(=O)c1ccc(OCCCN(CCCC)CCCC)cc1 | – | 14.8 µM (active) |
| CCOC(=O)c1ccc(C#Cc2ccc3c(c2)C(C)(C)CCS3)nc1 | 115% (inactive) | – |
| CN(C)c1ccc(C(=C2C=CC(=[N+](C)C)C=C2)c2ccc(N(C)C)cc2)cc1 | – | 0.166 µM (active) |
| NC(=O)N1c2ccccc2CC(=O)c2ccccc21 | 171% (inactive) | – |
| CC(=O)CC(c1ccccc1)c1c(O)c2ccccc2oc1=O (stereo not given) | 116% (inactive) | – |
| CC(C)C1CCC(C(=O)N[C@H](Cc2ccccc2)C(=O)O)CC1 (stereo not given in full) | 98% (inactive) | – |
| COc1ccc(C(=O)CC(=O)c2ccc(C(C)(C)C)cc2)cc1 | – | 7.43 µM (active) |
| CC(C)(C)C(=O)OCOP(=O)(COCCn1cnc2c(N)ncnc21)OCOC(=O)C(C)(C)C | – | 6.62 µM (active) |
